Experimental data taken from PubChem BioAssay AID1159580 (chemical genetic matrix, 2015).
Several values for one entry are separate records, joined by “and”; a condition that tells them apart may be missing. Equal values may be shown once. The campaign covered roughly 5,500 compounds. About 2,000 (36%) were called active. Roughly 18% stayed inconclusive and do not appear here. Rule as the data show it: active = normalized growth mostly below about 0.91 (no sharp cut-off); inconclusive = no clear call, values can overlap the other calls; inactive = mostly above about 0.92. The list shows a part of the results.

Assay: chemical genetic growth profiling, strain panel (AID 1159580);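 also: tested at 20 µM; growth read once vehicle control cultures reached saturation at 30 °C; 1 = growth at the plate median or of vehicle wells; lower values mean less growth of the strain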
Conditions: growth OD

Measured: normalized growth

C[N+]1(CCCCC[N+]2(C)CCCC2)CCCC1
inactive: S. cerevisiae deletion strains, locus YJR043C, strain POL32, active compounds read low 1.01 | S. cerevisiae deletion strains, locus YJR075W, strain HOC1, active compounds read low 1.02 and 0.994 | S. cerevisiae deletion strains, locus YKL009W, strain mrt4, active compounds read low 1.04 | S. cerevisiae deletion strains, locus YKL068W, active compounds read low 1.01 | S. cerevisiae deletion strains, locus YKL085W, strain MDH1 (second series), active compounds read low 1.01 | S. cerevisiae deletion strains, locus YKL085W, strain MDH1, active compounds read low 1.01 | S. cerevisiae deletion strains, locus YKL160W, strain elf1, active compounds read low 1.01 | S. cerevisiae deletion strains, locus YKL190W, strain CNB1, active compounds read low 1.01 | S. cerevisiae deletion strains, locus YKR001C, strain vps1, active compounds read low 1.01 | S. cerevisiae deletion strains, locus YKR026C, strain gcn3, active compounds read low 1 | S. cerevisiae deletion strains, locus YKR091W, strain srl3, active compounds read low 1 | S. cerevisiae deletion strains, locus YLL001W, strain dnm1, active compounds read low 1 | S. cerevisiae deletion strains, locus YLL026W, active compounds read low 0.992 | S. cerevisiae deletion strains, locus YLL041C, strain sdh2, active compounds read low 0.999 | S. cerevisiae deletion strains, locus YLR027C, strain aat2, active compounds read low 0.992 | S. cerevisiae deletion strains, locus YLR039C, strain RIC1, active compounds read low 1.02 | S. cerevisiae deletion strains, locus YLR058C, strain SHM2, active compounds read low 1.01 | S. cerevisiae deletion strains, locus YLR102C, strain apc9, active compounds read low 1.02 | S. cerevisiae deletion strains, locus YLR221C, strain rsa3, active compounds read low 1 | S. cerevisiae deletion strains, locus YLR258W, strain gsy2, active compounds read low 0.998 | S. cerevisiae deletion strains, locus YLR262C, strain YPT6 (second series), active compounds read low 1.03 | S. cerevisiae deletion strains, locus YLR262C, strain YPT6, active compounds read low 1.03 | S. cerevisiae deletion strains, locus YLR268W, strain sec22, active compounds read low 1.03 | S. cerevisiae deletion strains, locus YLR320W, strain mms22, active compounds read low 0.993 | S. cerevisiae deletion strains, locus YLR330W, strain CHS5, active compounds read low 1 | S. cerevisiae deletion strains, locus YLR342W, strain FKS1 (second series), active compounds read low 1.01 | S. cerevisiae deletion strains, locus YLR342W, strain FKS1, active compounds read low 0.995 | S. cerevisiae deletion strains, locus YLR357W, strain rsc2, active compounds read low 0.963 | S. cerevisiae deletion strains, locus YLR370C, strain arc18, active compounds read low 1 | S. cerevisiae deletion strains, locus YLR371W, strain rom2, active compounds read low 1.03 | S. cerevisiae deletion strains, locus YLR384C, strain iki3, active compounds read low 0.992 | S. cerevisiae deletion strains, locus YLR418C, strain cdc73, active compounds read low 1.02 | S. cerevisiae deletion strains, locus YML016C, strain PPZ1, active compounds read low 1.01 | S. cerevisiae deletion strains, locus YML032C, strain rad52, active compounds read low 1.03 | S. cerevisiae deletion strains, locus YML120C, strain ndi1, active compounds read low 0.99 | S. cerevisiae deletion strains, locus YML124C, strain tub3, active compounds read low 1.02 | S. cerevisiae deletion strains, locus YMR058W, strain fet3, active compounds read low 0.999 | S. cerevisiae deletion strains, locus YMR078C, strain ctf18, active compounds read low 1.03 | S. cerevisiae deletion strains, locus YMR125W, strain sto1, active compounds read low 0.979 | S. cerevisiae deletion strains, locus YMR129W, active compounds read low 0.999 | S. cerevisiae deletion strains, locus YMR205C, strain PFK2, active compounds read low 1.01 | S. cerevisiae deletion strains, locus YMR223W, strain ubp8, active compounds read low 1 | S. cerevisiae deletion strains, locus YMR231W, strain pep5, active compounds read low 0.993 | S. cerevisiae deletion strains, locus YMR263W, strain SAP30, active compounds read low 1.01 | S. cerevisiae deletion strains, locus YMR307W, strain GAS1, active compounds read low 1 and 1.02 | S. cerevisiae deletion strains, locus YNL067W, strain RPL9B, active compounds read low 1.02 | S. cerevisiae deletion strains, locus YNL071W, strain lat1, active compounds read low 0.997 | S. cerevisiae deletion strains, locus YNL128W, strain TEP1, active compounds read low 1.01 | S. cerevisiae deletion strains, locus YNL153C, strain GIM3, active compounds read low 1.01 and 1.02 | S. cerevisiae deletion strains, locus YNL175C, strain NOP13, active compounds read low 0.993 | S. cerevisiae deletion strains, locus YNL197C, strain WHI3, active compounds read low 0.982 | S. cerevisiae deletion strains, locus YNL209W, strain ssb2, active compounds read low 0.995 | S. cerevisiae deletion strains, locus YNL224C, strain SQS1, active compounds read low 0.988 | S. cerevisiae deletion strains, locus YNL233W, strain BNI4, active compounds read low 1.01 | S. cerevisiae deletion strains, locus YNL248C, strain rpa49, active compounds read low 0.996 | S. cerevisiae deletion strains, locus YNL250W, strain rad50, active compounds read low 1.02 | S. cerevisiae deletion strains, locus YNL271C, strain bni1, active compounds read low 1.01 | S. cerevisiae deletion strains, locus YNL298W, strain CLA4, active compounds read low 1.02 | S. cerevisiae deletion strains, locus YNL307C, strain MCK1, active compounds read low 1.03 | S. cerevisiae deletion strains, locus YNL322C, strain KRE1 (second series), active compounds read low 0.998 | S. cerevisiae deletion strains, locus YNL322C, strain KRE1, active compounds read low 1 | S. cerevisiae deletion strains, locus YNR049C, strain mso1, active compounds read low 0.994 | S. cerevisiae deletion strains, locus YNR052C, strain pop2, active compounds read low 1.02 | S. cerevisiae deletion strains, locus YOL006C, strain TOP1, active compounds read low 1.04 | S. cerevisiae deletion strains, locus YOL012C, strain htz1 1.04 | S. cerevisiae deletion strains, locus YOL147C, strain pex11, active compounds read low 1.02 | S. cerevisiae deletion strains, locus YOR001W, strain rrp6, active compounds read low 0.995 | S. cerevisiae deletion strains, locus YOR061W, strain CKA2, active compounds read low 1.01 | S. cerevisiae deletion strains, locus YOR069W, strain VPS5, active compounds read low 1 | S. cerevisiae deletion strains, locus YOR070C, strain gyp1, active compounds read low 0.998 | S. cerevisiae deletion strains, locus YOR080W, strain dia2, active compounds read low 0.987 | S. cerevisiae deletion strains, locus YOR083W, strain WHI5 (second series), active compounds read low 1.01 | S. cerevisiae deletion strains, locus YOR083W, strain WHI5, active compounds read low 0.993 | S. cerevisiae deletion strains, locus YOR106W, strain vam3, active compounds read low 1.01 | S. cerevisiae deletion strains, locus YOR136W, strain idh2, active compounds read low 1.01 | S. cerevisiae deletion strains, locus YOR144C, strain elg1, active compounds read low 1.02 | S. cerevisiae deletion strains, locus YOR184W, strain ser1, active compounds read low 1.03 | S. cerevisiae deletion strains, locus YOR265W, strain rbl2, active compounds read low 0.994 | S. cerevisiae deletion strains, locus YOR270C, strain vph1, active compounds read low 1.02 | S. cerevisiae deletion strains, locus YOR290C, strain snf2, active compounds read low 0.996 | S. cerevisiae deletion strains, locus YOR316C, strain cot1, active compounds read low 1.01 | S. cerevisiae deletion strains, locus YPL051W, strain arl3, active compounds read low 0.999 | S. cerevisiae deletion strains, locus YPL055C, strain LGE1, active compounds read low 1.03 | S. cerevisiae deletion strains, locus YPL078C, strain atp4, active compounds read low 0.997 | S. cerevisiae deletion strains, locus YPL106C, strain sse1, active compounds read low 0.985 | S. cerevisiae deletion strains, locus YPL240C, strain hsp82, active compounds read low 0.982 | S. cerevisiae deletion strains, locus YPL241C, strain CIN2, active compounds read low 1.01 and 0.991 | S. cerevisiae deletion strains, locus YPR119W, strain clb2, active compounds read low 1.02 | S. cerevisiae deletion strains, locus YPR141C, strain kar3, active compounds read low 1.01 | S. cerevisiae deletion strains, locus YPR163C, strain tif3, active compounds read low 1.02 | S. cerevisiae deletion strains, locus YPR167C, strain met16, active compounds read low 1.01 | S. cerevisiae deletion strains, strain wtn01, active compounds read low 1.01 | S. cerevisiae strains, strain wild type, active compounds read low 1.01
